Reference: PubChem BioAssay AID588783 (NMMLSC, 2011)
Entries with a potency or affinity are not part of this list. Active and inactive are the calls of the source.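 The calls were made as follows: active = inhibition of specific binding of 40% or more; inactive = inhibition of specific binding below 40%.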

Tested on: beta-arrestin 1 peptide binding to AP-2 beta2-adaptin appendage (human)
Assay: beta-arrestin/AP2 interaction blockers, potency – biochemical, cherry pick 1, beta2-adaptin appendage, flow cytometry, dose response (AID 588783)
Details: Bead flow cytometry, FITC-arrestin peptide binding GST-AP2; at 9.12 µM; stronger effect = higher value

| SMILES | inhibition of specific binding |
| --- | --- |
| O=C(NCC1COc2ccccc2O1)c1ccc(NC(=O)C(c2ccccc2)c2ccccc2)cc1 (stereo unspecified) | 7% (inactive) |
| Cc1nn(-c2ccccn2)c2c1C(c1ccsc1)C1=C(CCCC1=O)N2 (stereo unspecified) | 12% (inactive) |
| COc1cc(C2Nc3cccc4cccc(c34)N2)cc(OC)c1O | 12% (inactive) |
| COC(=O)c1ccccc1N/C=C1\CCc2c(c(C)nn2-c2ccccn2)C1=O | 7% (inactive) |
| CN1c2ccccc2N(C)C1(C)c1ccccc1 | 3% (inactive) |
| Nc1c(C(=O)NC2CC2)sc2nc3c(c(-c4ccco4)c12)CC/C3=C/c1ccco1 | 22% (inactive) |
